# Compound activity: PubChem, National Center for Advancing Translational Sciences (NCATS)
# HepG2 tox – HepG2 cytotoxicity, counter-screen for TGF-b inhibitors. HepG2 CAGA-GFP viability, ATP luminescence, 18 h. Potency, µM (highest dose often 46.1 µM), inactives show top-dose activity change, negative = cytotoxicity, usual class: cytotoxic. 410,000 tested, 0.76% active. AID 588856; further: potency means the concentration at half of the fitted maximal effect
#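 HepG2 CAGA-GFP cells (1000/well, DMEM with 1% FBS) received compound, then TGF-beta at 500 pg/mL final, and were incubated 18 hours at 37 degrees C. Viability was read by CellTiter-Glo luminescence. Media-only wells were set as complete cell-killing and DMSO as no toxicity.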
# TDP1 cell noCPT – qHTS for Inhibitors of human tyrosyl-DNA phosphodiesterase 1 (TDP1): qHTS in cells in absence of CPT | DT40 Tdp1-/- hTDP1 cells, no CPT, ATP luminescence, 48 h | Potency, µM (series often up to 46.2 µM), without a hit: top-dose activity change, negative = growth inhibition, usual class: inhibitors | 420,000 tested, 15% active; further: potency means the concentration at half of the fitted maximal effect; on the % scale 0 is the no-effect control and ±100 the full control effect; nearly all actives have a fitted effect of over 55% in size
#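 Growth kinetics read by CellTiter-Glo luminescence after ≥48 hr at 37 °C. Cells: DT40 Tdp1-/- stably carrying human TDP1, 400 per well, compound exposure in the absence of CPT (DMSO vehicle).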
# DT40 TDP1 CPT – DT40-hTDP1 cell growth loss with CPT; 420,000 tested, 12% active; chicken DT40 Tdp1-/-;hTDP1 cells + 20 nM CPT, ATP luminescence, 48 h; Potency, µM (highest dose often 46.2 µM), for the others: top-dose activity change, negative = growth inhibition, usual class: inhibitors; AID 686979; further: potency means the concentration at half of the fitted maximal effect; on the % scale 0 is the no-effect control and ±100 the full control effect; nearly all actives have a fitted effect of over 55% in size
#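 Chicken DT40 Tdp1-/- cells complemented with human TDP1, 400 cells/well, exposed to compounds plus 20 nM camptothecin for at least 48 h at 37 C; viability read as ATP content by CellTiter-Glo luminescence.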
# TDP1 block – inhibitors of human tyrosyl-DNA phosphodiesterase TDP1. Q9NUW8. recombinant TDP1, AlphaScreen DNA substrate cleavage. Potency, µM (doses to about 130 µM), inactives show at the highest dose activity change, negative = inhibition, actives largely listed as inhibitors. 350,000 tested, 0.28% active. AID 485290; further: potency means the concentration at half of the fitted maximal effect; on the % scale 0 is the no-effect control and ±100 the full control effect; nearly all actives have a fitted effect of over 40% in size
# Target sequence (Q9NUW8 whole entry, looked up): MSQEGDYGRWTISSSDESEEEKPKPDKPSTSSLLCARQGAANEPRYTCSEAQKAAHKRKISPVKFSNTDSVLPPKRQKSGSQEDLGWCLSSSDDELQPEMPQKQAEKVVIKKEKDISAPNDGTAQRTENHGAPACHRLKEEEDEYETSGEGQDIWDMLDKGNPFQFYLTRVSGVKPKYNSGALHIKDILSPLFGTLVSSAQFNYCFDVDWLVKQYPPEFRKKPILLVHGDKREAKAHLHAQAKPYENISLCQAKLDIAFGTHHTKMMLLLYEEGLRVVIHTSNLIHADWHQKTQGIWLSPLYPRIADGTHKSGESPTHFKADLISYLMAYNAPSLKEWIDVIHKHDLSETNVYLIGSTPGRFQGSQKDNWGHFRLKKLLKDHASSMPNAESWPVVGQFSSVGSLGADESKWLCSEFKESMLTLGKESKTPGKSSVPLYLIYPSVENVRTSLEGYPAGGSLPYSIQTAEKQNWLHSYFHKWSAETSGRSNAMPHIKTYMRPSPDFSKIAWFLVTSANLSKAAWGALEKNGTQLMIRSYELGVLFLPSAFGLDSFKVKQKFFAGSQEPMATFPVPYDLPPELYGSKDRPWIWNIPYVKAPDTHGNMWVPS
#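 Recombinant E. coli-expressed Tdp1 (1 nM) preincubated with compound 15 min at RT, then 5'-biotin/3'-phosphotyrosine-FITC DNA substrate (15 nM) added for 5 min. AlphaScreen beads (10 ug/ml) added, 10 min RT; tyrosine-FITC cleavage read as signal loss.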
# TGFb inhibitor – blocks TGF-b signaling; HepG2 CAGA-GFP TGF-b/SMAD3 reporter, GFP fluorescence, 18 h; TGF-beta stimulated, 500 pg/mL final; Potency, µM (series often up to 46.1 µM), for the others: top-dose activity, negative = inhibition, most hits filed as inhibitors; 410,000 tested, 1.2% active; further: potency means the concentration at half of the fitted maximal effect; on the % scale 0 is the no-effect control and ±100 the full control effect; nearly all actives have a fitted effect of over 65% in size
#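 HEPG2 CAGA-GFP reporter cells (1000/well, DMEM with 1% FBS) received compounds, then recombinant TGF-beta at 500 pg/mL final for 18 hours at 37 degrees C. Per-cell GFP summed per well was normalised to unstimulated and stimulated DMSO controls before curve fitting.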
# IL-1B inflam inh – blocks inflammasome-driven IL-1 beta release; activity change, % at 57.5 µM; THP-1 LPS/ATP IL-1B secretion, AlphaLISA, 16 h; hits give low values; 360,000 tested, 4.7% active; AID 743279; in the data active means activity change below about -50%; inconclusive means mostly about -30% to -49%; further: on the % scale 0 is the no-effect control and ±100 the full control effect
#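 THP-1 cells pretreated 1 hr with compounds (up to 57.5 uM final), then stimulated with LPS (250 ng/mL final) plus ATP (1.25 mM final); secreted IL-1B measured by AlphaLISA after 16 hr, decreased signal indicating inhibition.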
# * marks the source's active call; other numbers are inactive results; ? = inconclusive; / = not tested or not shown; ! = not active in a repeat; [ ] = dose if it differs, or a comment. Only some compounds are listed: those with a hit (about 19% of all), similar ones and a draw of the others. Unless noted, the call rests on the fitted dose curve; in most records, active means well fitted curve in the direction sought with a large enough effect; inconclusive means small, poorly fitted or top-dose-only effect, or another doubt; inactive means no such curve, though single readings can be large; an effect the other way counts as inactive or inconclusive.
SMILES,HepG2 tox,TDP1 cell noCPT,DT40 TDP1 CPT,TDP1 block,TGFb inhibitor,IL-1B inflam inh
COc1ccc2c(c1)OC(O)(C(F)(F)F)CC2=O (stereo not given),-22%,-6%,-28%,4%,9%,5
CC12C=C(/C=C/c3ccc(Br)cc3)C(C)(C1)[C@H](c1ccc(Br)cc1)CC2=O (stereo not given in full),/,/,/,6%,/,/
COc1ccc(CNC(=O)C2CCCN(c3nnc(C)c4c(C)n(-c5ccc(C)cc5)nc34)C2)cc1 (stereo not given),-48%,21µM*,13µM*,6%,?,/
CCOC(=O)c1ccc(S(=O)(=O)Nc2ccc(N3CCOCC3)cc2)cc1,-9%,?,21µM*,6%,-3%,1
Cc1c(C(=O)Nc2ccc(F)cc2)nnn1-c1cccc(C(F)(F)F)c1,0%,9.2µM*,7.3µM*,-4%,-2%,-8
COc1ccc(-c2coc3c(C(=O)NCCN4CCOCC4)cccc23)c(C)c1,-10%,?,?,/,-10%,-20
C=CCN=c1scc(-c2ccco2)n1/N=C/c1ccc(O)c(O)c1O,-30%,5.8µM*,10µM*,/,-32%,-51*
O=C(/C=C/c1ccccc1Cl)N(Cc1ccc(Cl)cc1)C1CCS(=O)(=O)C1 (stereo not given),7%,?,?,0%,-36%,-57*
CCCCOc1ccc(S(=O)(=O)Nc2ccc(-c3ccc(N4CCC(C)CC4)nn3)cc2)cc1,-9%,29µM*,12µM*,7%,?,/
Nc1c(Cl)ncnc1NCCO,3%,18%,2%,9%,-2%,37
COc1ccc(C(O)c2nc(-c3ccc(OC)c(OC)c3)cs2)cc1 (stereo not given),5%,18µM*,13µM*,/,-1%,-2
CCCN(CC1CC1)C(=S)Nc1ccc(Oc2ccccc2)cc1,-24%,16µM*,?,8%,?,29
CCOC(=O)c1sc(NC(=O)CCN2CCCCCC2)c(C(=O)OCC)c1C,18µM*,?,?,0%,?,-99*
Cc1ccc(C=C2C(=O)c3ccccc3C2=O)o1,0%,-7%,-2%,0%,-1%,10
Cc1cc(NC(=O)CSc2nnc3c(C)cc4c(C)ccc(C)c4n23)no1,1%,1.5µM*,1.2µM*,3%,0%,35
Cc1cc(C(=O)NC(C)C2CC2)c(Cl)cc1Cl (stereo not given),-11%,-8%,2%,/,3%,-6
Cc1ccc(C(=O)CNc2ccc(C)cc2C)cc1,-21%,16µM*,23µM*,/,16%,-18
O=C(Cc1ccccc1)N[C@@H]1c2ccccc2CC[C@@H]1OCc1ccccc1,-37%,-18%,-23%,-2%[56.1 µM],-20%,-24
CCN(CC)S(=O)(=O)c1ccc2c(c1)N(CC(=O)N1CCN(c3cccc(C)c3C)CC1)C(=O)CO2,-9%,15µM*,18µM*,5%,?,/
CCOC(=O)CC(=O)CSc1nc2c(sc(=S)n2-c2ccc(OCC)cc2)c(=O)[nH]1,4%,?,-11%,0%,?,-53*
Nc1nc(SCC(=O)Nc2ccc([N+](=O)[O-])cc2)n[nH]1,-26%,-6%,-1%,5%,-7%,0
CC(C)CSc1ccccc1NC(=O)c1sc2nc(-c3ccncc3)ccc2c1N,-58%,7.3µM*,5.8µM*,/,-8%,/
Cc1ccc(C(=O)N2CCCC(C(=O)c3ccc(Cl)cc3C)C2)cn1 (stereo not given),-27%,21µM*,-29%,5%,-2%,1
Cc1ccc(-c2nnc(SCC(=O)N(C)C)nc2-c2ccc(C)cc2)cc1,6%,23µM*,?,3%[0.0935 µM],-1%,0
CCOc1ccc(-n2c(C)cc(/C=N/NC(=O)C(N)=O)c2C)cc1,-1%,-19%,5%,3%,22%,11
SMILES,HepG2 tox,TDP1 cell noCPT,DT40 TDP1 CPT,TDP1 block,TGFb inhibitor,IL-1B inflam inh
CC(=O)N1CC[C@@H]2CC(=O)CC[C@@H]21,/,/,/,1%[234 µM],/,/
Cc1oc2c(c(C)cc3oc(=O)c(CC(=O)NCCc4ccc(Cl)cc4)c(C)c32)c1C,7%,2%,8%,7%,0%,/
CC1CCN(c2nc3c(c(=O)n(C)c(=O)n3C)n2CCSc2nc3ccccc3s2)CC1,-23%,21µM*,10µM*,2%,-8%,17
COc1ccccc1NC(=O)CSC1=Nc2ccccc2C2=NC(CC(=O)NCc3ccc4c(c3)OCO4)C(=O)N12 (stereo not given),-15%,?,?,1%,?,/
CS(=O)(=O)n1nc(-c2ccco2)nc1NCc1ccccc1Cl,-41%,18µM*,?,-5%,-24%,/
CC(=O)Nc1cc(-c2ccc(N3CCN(C)CC3)cc2)cn2c(-c3ccc(S(C)(=O)=O)cc3)cnc12,-32%,21µM*,15µM*,/,35%,-24
CCOc1ccc(NC(=O)C(CC)n2nc(-c3ccc(C)c(C)c3)ccc2=O)cc1 (stereo not given),3%,?,?,-4%,2%,/
CC(C(=O)O)c1ccc(-c2ccccc2)c(F)c1 (stereo not given),13%,-10%,-2%,-2%,-3%,2
COc1cc(/C=N/Nc2nc(-c3ccc(S(=O)(=O)N(C)C)cc3)cs2)ccc1O,-34%,7.3µM*,8.2µM*,7%,?,-91*
COc1ccc(CNc2ncnc3nc[nH]c23)cc1,-5%,14µM*!,14µM*,2%,8%,/
COc1cccc(CCC(=O)Nc2cccc(S(=O)(=O)N3CCCC3)c2)c1OC,-19%,?,?,1%,-11%,-7
Cc1ccc(S(=O)(=O)N(C)Cc2ccc(C(=O)NN=C3C4CC5CC(C4)CC3C5)cc2)cc1,-3%,-23%,2%,-5%,-8%,14
Cc1ccc(NC(=O)/C(C#N)=C/c2ccccc2Cl)cc1C,-44%,26µM*,26µM*,10%,-9%,/
COC(OC)[C@@H](C)[C@H](OC)[C@@H](C)[C@H](OC)c1ccccc1,/,/,/,-2%[21 µM],/,/
NS(=O)(=O)c1ccc(S(=O)(=O)N2CCN(c3nc(-c4ccccc4)nc4ccccc34)CC2)cc1,/,?,?,1%,/,/
COc1ccccc1NC(c1cccnc1)c1ccc2cccnc2c1O (stereo not given),-43%,?,?,11%,?,-25
CCCC1=Nc2cc(C(=O)NCc3ccccc3)ccc2Sc2ccccc21,8%,3.3µM*,4.1µM*,0%,?,/
